Calls of active or inactive are those of the source.

Assay [1] has as its system PRMT1 (protein arginine N-methyltransferase 1). Put plainly: PRMT1 binders on small-molecule microarrays, primary screen, biochemical, small-molecule microarray, 635 nm fluorescence (AID 1088).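 Note: binding of Prmt1 protein to compounds spotted on small-molecule microarray slides.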 As to conditions: small-molecule microarray binding, higher = more signal.
Assay [2] in a line: yeast growth modulation, basal conditions, primary screen, YJM789 clinical isolate, OD600, 24 h (AID 1089).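 Note: growth of clinical yeast isolate S. cerevisiae YJM 789 seeded 1000 cells per well; test concentration not given here.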 Conditions: S. cerevisiae YJM789 growth, higher = more signal, called active from +8 up or from −8 down.
A short description of assay [3]: fission yeast growth modulation, primary screen, strain 972, OD600, 24 h, no modulator (AID 1090).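 Note: basal condition with compound alone and no growth modifier present; test concentration not given here.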 As to conditions: S. pombe 972 growth, higher = more signal, called active from +8 up or from −8 down.
Assay [4] is described as follows: S. cerevisiae growth modulation with rapamycin, primary screen, strain BY4716, OD600, 96 h (AID 1091). Note: test concentration not given here. Conditions: higher = more signal, called active from +8 up or from −8 down.
In assay [5] the target is Torsin-1A-interacting protein 2 (Homo sapiens) (UniProt Q8NFQ8). Put plainly: LULL1 binders on small-molecule microarray, primary screen, cell lysate, human LULL1 lysate, 635/667 nm fluorescence (AID 1092).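 Note: probe is lysate of COS7 cells overexpressing human LULL1; score merges per-feature 667 nm fluorescence with signal-to-noise.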 As to conditions: hLULL1 lysate binding, 635 nm fluorescence, higher = more signal.
The nature of assay [6]: E. coli growth modulation, two-sided OD650, primary screen, E. coli filamentation project, strain DRC41, 24 h (AID 1093).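 Note: MC1000 strain lacking acrAB efflux and sulA so SOS filamentation is blocked; test concentration not given here.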 Conditions: OD650, 24 h, higher = more signal, called active from +8 up or from −8 down.
Assay [7] can be described thus: small-molecule microarray binders of probe aLefty2, primary screen, biochemical, biotinylated probe, 635/667 nm fluorescence (AID 1094).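 Note: score merges spot fluorescence near 667 nm with spot signal-to-noise ratio.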 As to conditions: higher = more signal.
The test system of assay [8] is Noggin (protein binding on small-molecule microarray). The assay is described as follows: Noggin binders on small-molecule microarray, primary screen, biochemical, 635/667 nm fluorescence (AID 1095).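 Note: score merges 667 nm feature fluorescence with signal to noise over triplicate slides.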 Conditions: 635 nm fluorescence, higher = more signal.
Assay [9] addresses Neurogenic locus notch homolog protein 3 (Homo sapiens) (UniProt Q9UM47). The assay is described as follows: NOTCH3 binders on small-molecule microarray, primary screen, biochemical, 635/667 nm fluorescence (AID 1096). Conditions: NOTCH3 binding, 635 nm fluorescence, higher = more signal.
The nature of assay [10]: small-molecule microarray binders of probe aEGFR, primary screen, biochemical, biotinylated probe, 635/667 nm fluorescence (AID 1097).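 Note: probe is a biotinylated anti-EGFR antibody binding compounds printed on slides; score combines fluorescence near 667 nm and signal to noise of each spot.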 As to conditions: higher = more signal.
The subject of assay [11] is Plasmodium falciparum Sir2 (PF13_0152, Sir2A). Put plainly: pfSir2 binders on small-molecule microarrays, primary screen, biochemical, small-molecule microarray, 635 nm fluorescence (AID 1098).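 Note: score merges spot fluorescence intensity with its signal-to-noise ratio.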 Conditions: small-molecule microarray binding, fluorescence 635 nm; higher = more signal.
Assay [12] can be described thus: small-molecule microarray binders of probe aDKK1, primary screen, biochemical, biotinylated probe, 635/667 nm fluorescence (AID 1099).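 Note: score merges 667nm spot fluorescence with signal to noise across triplicate slides; reference of the scale not given here.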 Conditions: higher = more signal.
Assay [13] can be described thus: small-molecule microarray binders of probe aCHRDL2, primary screen, biochemical, biotinylated probe, 635/667 nm fluorescence (AID 1100). Conditions: higher = more signal.
A short description of assay [14]: splicing luciferase reporter signal modulators, primary screen, spliceosome inhibition project, cell-based, HEK293, splice +/- reporter (AID 1101).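 Note: HEK293 cells carrying a splicing-competent luciferase reporter gene; test concentration not given here.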 Conditions: luminescence, 24 h, higher = more signal, called active from +8 up or from −8 down.
For assay [15], the target named is Fibroblast growth factor 10 (Homo sapiens) (UniProt O15520). The assay is described as follows: FGF10 binders on small-molecule microarrays, primary screen, biochemical, small-molecule microarray, 635 nm fluorescence (AID 1102). As to conditions: FGF10 binding, fluorescence 635 nm, higher = more signal.
Assay [16] has as its system glycogen synthase kinase-3 (GSK3A per assay name; protocol says GSK3B). Put plainly: GSK3 binders on small-molecule microarrays, primary screen, biochemical, small-molecule microarray, 635 nm fluorescence, GSK3A (AID 1103). Note: the record names both GSK3A and GSK3B. As to conditions: small-molecule microarray binding, fluorescence 635 nm; higher = more signal.
Assay [17] addresses Epidermal growth factor receptor (Homo sapiens) (UniProt P00533). The assay is described as follows: EGFR binders on small-molecule microarrays, primary screen, biochemical, small-molecule microarray, 635 nm fluorescence (AID 1104).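 Note: score merges 667 nm emission intensity with spot signal to noise over triplicate slides.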 Conditions: EGFR binding, higher = more signal.
Assay [18] deals with Follistatin-related protein 3 (Homo sapiens) (UniProt O95633). The assay is described as follows: FSTL3 binders on small-molecule microarrays, primary screen, biochemical, small-molecule microarray, 635 nm fluorescence (AID 1105).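 Note: score merges emission near 667 nm and signal to noise per printed spot across three slides.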 As to conditions: FSTL3 binding, higher = more signal.
Assay [19] has as its target Dickkopf-related protein 1 (Homo sapiens) (UniProt O94907). The assay is described as follows: DKK1 binders on small-molecule microarrays, primary screen, biochemical, small-molecule microarray, 635 nm fluorescence scan (AID 1106).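 Note: score merges emission near 667 nm with signal to noise over three replicate slides.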 As to conditions: DKK1 binding, higher = more signal.
Assay [20] concerns Inhibin beta A chain (activin A). The assay is described as follows: INHBA (activin A) binders on microarrays, primary screen, biochemical, small-molecule microarray, 635 nm fluorescence scan (AID 1107).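 Note: mouse activin A protein probed at 4.33 µg/mL on printed slides; score merges bound-protein fluorescence near 667 nm with spot signal-to-noise.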 Conditions: small-molecule microarray binding, higher = more signal.

Sequence of Dickkopf-related protein 1 (Homo sapiens) (O94907 whole entry, looked up): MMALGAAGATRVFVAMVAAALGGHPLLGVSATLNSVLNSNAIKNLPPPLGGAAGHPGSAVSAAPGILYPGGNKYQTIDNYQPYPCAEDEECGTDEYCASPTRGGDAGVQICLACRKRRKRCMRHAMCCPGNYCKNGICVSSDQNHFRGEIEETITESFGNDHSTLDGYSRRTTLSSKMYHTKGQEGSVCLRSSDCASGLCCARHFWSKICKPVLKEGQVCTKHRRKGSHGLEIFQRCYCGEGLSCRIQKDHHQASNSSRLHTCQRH
Sequence of Epidermal growth factor receptor (Homo sapiens) (P00533 whole entry, looked up): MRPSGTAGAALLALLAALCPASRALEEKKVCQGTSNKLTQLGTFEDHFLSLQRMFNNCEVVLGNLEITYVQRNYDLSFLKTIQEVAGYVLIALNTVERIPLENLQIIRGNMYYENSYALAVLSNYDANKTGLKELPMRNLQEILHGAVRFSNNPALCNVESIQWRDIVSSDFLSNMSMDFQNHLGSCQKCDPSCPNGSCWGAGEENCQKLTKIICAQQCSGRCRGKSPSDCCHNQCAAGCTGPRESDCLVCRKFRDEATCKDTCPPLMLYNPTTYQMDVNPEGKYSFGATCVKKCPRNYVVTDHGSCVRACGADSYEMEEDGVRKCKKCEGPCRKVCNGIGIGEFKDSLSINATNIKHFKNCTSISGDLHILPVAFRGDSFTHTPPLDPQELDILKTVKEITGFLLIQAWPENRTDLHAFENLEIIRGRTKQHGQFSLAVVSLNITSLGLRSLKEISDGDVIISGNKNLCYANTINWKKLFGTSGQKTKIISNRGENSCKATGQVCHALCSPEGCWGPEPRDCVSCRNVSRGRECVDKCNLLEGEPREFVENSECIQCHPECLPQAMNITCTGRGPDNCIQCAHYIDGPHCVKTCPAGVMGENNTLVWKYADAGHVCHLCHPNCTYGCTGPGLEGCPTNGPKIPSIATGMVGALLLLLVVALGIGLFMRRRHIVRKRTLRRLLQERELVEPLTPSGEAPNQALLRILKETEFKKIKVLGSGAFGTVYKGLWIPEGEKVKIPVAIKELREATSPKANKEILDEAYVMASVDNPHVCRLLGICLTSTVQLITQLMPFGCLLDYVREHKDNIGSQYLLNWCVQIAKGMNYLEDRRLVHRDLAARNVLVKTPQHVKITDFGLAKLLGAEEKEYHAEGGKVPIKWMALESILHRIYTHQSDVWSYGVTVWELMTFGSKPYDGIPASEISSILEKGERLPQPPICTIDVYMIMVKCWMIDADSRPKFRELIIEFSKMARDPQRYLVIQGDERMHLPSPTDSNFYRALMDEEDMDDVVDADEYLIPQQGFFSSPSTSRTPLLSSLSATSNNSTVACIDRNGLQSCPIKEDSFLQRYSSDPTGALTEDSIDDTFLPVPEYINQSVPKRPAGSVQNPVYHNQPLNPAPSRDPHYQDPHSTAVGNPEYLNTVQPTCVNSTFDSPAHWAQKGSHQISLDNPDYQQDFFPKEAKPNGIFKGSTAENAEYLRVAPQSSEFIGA
Sequence of Follistatin-related protein 3 (Homo sapiens) (O95633 whole entry, looked up): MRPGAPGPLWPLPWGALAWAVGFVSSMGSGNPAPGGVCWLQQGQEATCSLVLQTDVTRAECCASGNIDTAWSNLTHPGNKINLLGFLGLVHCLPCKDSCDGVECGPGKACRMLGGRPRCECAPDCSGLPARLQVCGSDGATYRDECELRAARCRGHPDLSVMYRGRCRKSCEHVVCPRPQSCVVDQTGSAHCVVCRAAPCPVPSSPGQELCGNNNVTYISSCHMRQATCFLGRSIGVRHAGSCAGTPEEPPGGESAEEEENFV
Sequence of Torsin-1A-interacting protein 2 (Homo sapiens) (Q8NFQ8 whole entry, looked up): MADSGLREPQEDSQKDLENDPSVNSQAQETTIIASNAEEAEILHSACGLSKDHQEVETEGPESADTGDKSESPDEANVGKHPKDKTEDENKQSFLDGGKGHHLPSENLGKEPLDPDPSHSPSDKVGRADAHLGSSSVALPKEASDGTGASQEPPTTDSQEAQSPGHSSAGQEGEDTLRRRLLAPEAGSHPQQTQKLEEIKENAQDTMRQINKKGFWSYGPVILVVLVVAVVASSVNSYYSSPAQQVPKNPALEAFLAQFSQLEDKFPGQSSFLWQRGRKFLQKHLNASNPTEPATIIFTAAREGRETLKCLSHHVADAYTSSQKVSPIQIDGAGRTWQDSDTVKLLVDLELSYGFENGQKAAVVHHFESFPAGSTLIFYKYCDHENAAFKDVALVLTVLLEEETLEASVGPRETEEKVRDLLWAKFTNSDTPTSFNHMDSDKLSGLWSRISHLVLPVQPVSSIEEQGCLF
Sequence of Fibroblast growth factor 10 (Homo sapiens) (O15520 whole entry, looked up): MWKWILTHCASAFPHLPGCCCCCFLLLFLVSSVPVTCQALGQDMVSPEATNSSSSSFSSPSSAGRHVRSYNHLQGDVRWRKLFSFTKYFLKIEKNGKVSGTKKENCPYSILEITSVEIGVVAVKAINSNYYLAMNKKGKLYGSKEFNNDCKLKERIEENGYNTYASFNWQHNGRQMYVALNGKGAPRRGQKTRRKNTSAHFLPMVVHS
Sequence of Neurogenic locus notch homolog protein 3 (Homo sapiens) (Q9UM47 whole entry, looked up): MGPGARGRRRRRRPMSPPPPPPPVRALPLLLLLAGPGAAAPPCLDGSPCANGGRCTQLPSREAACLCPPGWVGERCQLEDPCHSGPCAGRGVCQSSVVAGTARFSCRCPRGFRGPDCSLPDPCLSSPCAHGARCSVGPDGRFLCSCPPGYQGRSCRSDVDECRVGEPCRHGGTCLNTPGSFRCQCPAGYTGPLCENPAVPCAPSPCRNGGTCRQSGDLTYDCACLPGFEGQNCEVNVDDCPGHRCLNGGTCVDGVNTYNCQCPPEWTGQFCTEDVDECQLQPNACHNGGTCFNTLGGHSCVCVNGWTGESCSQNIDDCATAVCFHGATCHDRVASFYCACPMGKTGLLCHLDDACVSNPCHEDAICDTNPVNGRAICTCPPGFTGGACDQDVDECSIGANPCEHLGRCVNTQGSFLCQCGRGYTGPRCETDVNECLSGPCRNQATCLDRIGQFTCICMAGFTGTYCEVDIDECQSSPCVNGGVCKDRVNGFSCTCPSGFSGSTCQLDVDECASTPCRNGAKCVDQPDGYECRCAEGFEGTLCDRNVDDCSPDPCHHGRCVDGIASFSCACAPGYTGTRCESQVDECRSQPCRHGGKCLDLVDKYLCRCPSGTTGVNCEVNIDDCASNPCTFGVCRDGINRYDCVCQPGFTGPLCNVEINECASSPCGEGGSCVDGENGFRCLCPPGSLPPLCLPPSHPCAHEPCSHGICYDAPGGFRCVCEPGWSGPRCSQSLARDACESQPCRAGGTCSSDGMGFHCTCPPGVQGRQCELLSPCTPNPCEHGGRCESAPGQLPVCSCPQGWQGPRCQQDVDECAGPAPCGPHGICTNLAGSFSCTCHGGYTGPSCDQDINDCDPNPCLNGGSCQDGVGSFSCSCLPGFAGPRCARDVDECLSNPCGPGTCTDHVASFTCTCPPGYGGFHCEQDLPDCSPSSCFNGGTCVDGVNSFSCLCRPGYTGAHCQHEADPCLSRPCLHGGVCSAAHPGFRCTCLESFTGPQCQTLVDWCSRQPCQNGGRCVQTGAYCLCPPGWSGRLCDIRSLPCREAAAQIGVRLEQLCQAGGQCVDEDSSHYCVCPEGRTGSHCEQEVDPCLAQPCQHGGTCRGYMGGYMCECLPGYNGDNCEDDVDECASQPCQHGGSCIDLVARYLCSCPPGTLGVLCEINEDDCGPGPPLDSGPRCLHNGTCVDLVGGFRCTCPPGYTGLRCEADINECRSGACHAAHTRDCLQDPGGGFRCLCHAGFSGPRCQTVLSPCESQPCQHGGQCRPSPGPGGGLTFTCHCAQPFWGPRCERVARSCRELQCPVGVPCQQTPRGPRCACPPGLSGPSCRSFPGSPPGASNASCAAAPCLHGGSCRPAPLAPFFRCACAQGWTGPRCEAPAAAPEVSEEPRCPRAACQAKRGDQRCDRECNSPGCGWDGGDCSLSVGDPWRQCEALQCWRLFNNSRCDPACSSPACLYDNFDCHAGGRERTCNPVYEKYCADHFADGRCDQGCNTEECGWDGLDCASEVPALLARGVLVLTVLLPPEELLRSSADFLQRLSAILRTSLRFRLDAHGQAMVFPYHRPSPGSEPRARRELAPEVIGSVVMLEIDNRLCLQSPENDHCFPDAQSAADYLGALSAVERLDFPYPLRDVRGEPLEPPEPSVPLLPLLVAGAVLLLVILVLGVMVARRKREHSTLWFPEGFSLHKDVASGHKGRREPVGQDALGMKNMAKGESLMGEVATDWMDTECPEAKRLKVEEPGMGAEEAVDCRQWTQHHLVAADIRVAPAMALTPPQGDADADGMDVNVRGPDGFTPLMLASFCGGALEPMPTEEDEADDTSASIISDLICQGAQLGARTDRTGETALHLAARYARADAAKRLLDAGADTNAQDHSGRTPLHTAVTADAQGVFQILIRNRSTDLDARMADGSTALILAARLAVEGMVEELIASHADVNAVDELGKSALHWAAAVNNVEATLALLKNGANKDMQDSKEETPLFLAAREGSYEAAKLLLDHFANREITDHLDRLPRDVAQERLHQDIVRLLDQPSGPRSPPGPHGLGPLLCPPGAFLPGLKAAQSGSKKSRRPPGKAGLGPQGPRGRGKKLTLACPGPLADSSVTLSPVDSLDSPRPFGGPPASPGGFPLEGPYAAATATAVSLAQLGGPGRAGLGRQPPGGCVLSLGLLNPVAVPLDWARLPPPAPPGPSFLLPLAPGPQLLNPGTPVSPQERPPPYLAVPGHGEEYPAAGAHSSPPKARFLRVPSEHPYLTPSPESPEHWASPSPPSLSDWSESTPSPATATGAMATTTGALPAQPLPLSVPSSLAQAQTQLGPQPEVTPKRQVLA

On to `CCCCN1CC=CC23O[C@@H]4C=CCOC(=O)[C@@H]4[C@H]2C(=O)N(CCO)[C@@H]3C1=O` (stereo not given in full), for which the composite z-score in assay [1] was -0.757; in assay [5], 0.62; in assay [7], 0.221; in assay [8] it was -1.45; in [9], -0.823; in [10], -0.327. Also, the composite z-score is 1.58 in [11]; 0.125 in assay [12]; 0.537 in [13]; -1.25 in assay [15]; -0.641 in assay [16]; -1.54 in assay [17]. Also, the figures for the composite z-score in assay [18], in [19] and in assay [20] were -1.24, -1.58 and -0.112, respectively. For the same molecule, the z-score in assay [2] is -0.312 (inactive); in assay [3], -0.706 (inactive); in assay [4], -0.179 (inactive); in assay [6], -0.454 (inactive); in assay [14], 0.499 (inactive).
Consider `C=CC[C@@]12N=C(c3ccc(OCCCO)cc3)O[C@@H]1c1ccccc1N(Cc1ccccc1)C2=O`, for which the composite z-score in assay [1] is 1.54; in [5], 3.14; in assay [7], 0.145; in assay [8], 1.72; in [9], 1.08; in [10], 0.0631. In addition, the composite z-score in assay [11] was 1.55; in assay [12], 1.36; in assay [13], 1.08; in [15] it was 1.26; in [16] it was 1.34; in [17], 0.657. Besides, the composite z-score was determined as 1.48 in assay [18], 0.904 in assay [19] and 1.12 in assay [20]. In addition, the z-score in assay [2] is -0.965 (inactive); in assay [3], -1.53 (inactive); in assay [4] it was 1.86 (inactive); in assay [6] it was 1.12 (inactive); in assay [14], -1.37 (inactive).
On to `C=CC[C@]1(C(=O)OC)N=C(c2ccc(OCCCO)cc2)O[C@H]1c1ccccc1N=[N+]=[N-]`, for which the composite z-score in assay [1] came to 1.54; in assay [5] it was 3.36; in assay [7], 0.529; in assay [8], 1.41; in assay [9], 1.08; in assay [10] it was 0.686. For the same molecule, the composite z-score in assay [11] amounted to 1.54; in assay [12], 1.21; in assay [13], 0.865; in assay [15] it was 1.25; in assay [16] it was 1.31; in [17], 1.19. The composite z-score in [18] came out at 1.37; in assay [19], 1.26; in assay [20], 0.826. Moreover, the z-score in assay [2] is -0.747 (inactive); in assay [3] it was -0.652 (inactive); in assay [4] it was 1.35 (inactive); in assay [6], -0.225 (inactive); in assay [14] it was -1.4 (inactive).
As for `COCCOC(=O)N1C(=O)[C@@]2(c3cc(C#CC4(O)CCCCCC4)ccc31)[C@H](C(=O)N1CCc3cc(OC)c(OC)cc3C1)[C@H]1C(=O)O[C@H](c3ccccc3)[C@H](c3ccccc3)N1[C@@H]2c1ccc(O)cc1`, the composite z-score in assay [1] is 1.54; in assay [5], 2.96; in assay [7] it was -0.0699; in [8], 1.44; in assay [9] it was 1.05; in assay [10], 1.04. Also, the composite z-score in assay [11] was found to be 0.974; in assay [12], 0.142; in [13], 0.248; in [15] it was 1.02; in assay [16] it was 1.32; in assay [17] it was 0.648. Also, the composite z-score in [18] came out at 1.02; in assay [19], 0.639; in assay [20] it was 0.122. Further, the z-score is 0.449 (inactive) in assay [2]; -0.929 (inactive) in [3]; 1.7 (inactive) in assay [4]; 1.55 (inactive) in assay [6]; 0.543 (inactive) in assay [14].
Regarding `CC(=O)NCCCC[C@@H]1NC(=O)[C@@H]2C[C@H](C(=O)NCCCCCC[N+](C)(C)C)[C@H](c3ccc(O)cc3)N2C1=O`, the composite z-score was 0.914 in [1]; 1.43 in [5]; 0.104 in assay [7]; 0.761 in assay [8]; 0.157 in [9]; -0.476 in assay [10]. Further, the composite z-score in assay [11] was 1.42; in assay [12], -0.134; in assay [13] it was -0.208; in assay [15], 0.518; in assay [16] it was 0.224; in assay [17] it was 0.0882. The composite z-score in assay [18] was 0.977; in assay [19] it was 1.12; in [20], 0.645. The z-score in [2] was 0.124 (inactive); in assay [3] it was -0.16 (inactive); in assay [4], 0.216 (inactive); in [6], -0.453 (inactive); in assay [14] it was -0.0826 (inactive).

For the origin of these results see PubChem BioAssay.
